# Inconclusive results are not listed. Active and inactive are the calls of the source. The calls were made as follows: active = hit-call score of the fitted dose curve at least 0.9, where 1 is the maximum; inconclusive = response in the unintended direction; inactive = score below 0.9.
# Target: guinea pig Leukotriene D4 Receptor (LTD4), CYSLTR1 (gene 100135514) (UniProt Q2NNR5)
# Assay: NVS_GPCR_gLTD4: NovaScreen (NVS) G Protein-Coupled Receptor Assay for guinea pig Leukotriene D4 Receptor (LTD4) (AID 2283248)
# Method in brief: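 Guinea pig lung membrane preparation; bound radioligand measured by filter scintillation after 1 h, loss of signal versus DMSO marking displacement. Compounds tested at 25 uM in duplicate, hits retested to max 50 uM.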
# Sequence of guinea pig Leukotriene D4 Receptor (LTD4), CYSLTR1 (gene 100135514) (Q2NNR5 whole entry, looked up): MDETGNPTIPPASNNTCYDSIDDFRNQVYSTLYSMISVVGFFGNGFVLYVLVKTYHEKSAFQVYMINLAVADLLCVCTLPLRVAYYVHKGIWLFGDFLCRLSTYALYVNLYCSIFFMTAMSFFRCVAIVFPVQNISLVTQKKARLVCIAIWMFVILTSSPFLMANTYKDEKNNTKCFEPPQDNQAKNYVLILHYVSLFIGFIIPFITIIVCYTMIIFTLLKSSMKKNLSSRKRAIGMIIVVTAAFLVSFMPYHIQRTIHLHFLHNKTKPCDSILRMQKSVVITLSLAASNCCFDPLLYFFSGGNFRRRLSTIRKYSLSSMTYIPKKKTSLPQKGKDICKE
row,Structure (SMILES),AC50
1,CCC[CH2][Sn]([Cl])([CH2]CCC)[CH2]CCC,1860 nM (active)
2,[Cl-].[Cl-].[Hg+2],1400 nM (active)
